The source of these data is the supplement of paper PMC10338343.

± gives the standard deviation.
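Also: 1 nM active piRISC with 0.1 nM target library at 33 °C single turnover.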

For the experiment, the system named is MILI (PIWIL2) piRISC loaded with piRNA #1 (26 nt). The experiment in a line: pre-steady-state target cleavage rate (min^-1); guide: piRNA #1 5'p-UGAGGUAGUAGGUUGUAUAGUAUCCA; MIWI and MILI are mouse PIWI proteins and EfPiwi is from a freshwater sponge; tags in brackets are library labels; higher = faster piRNA-guided slicing of the target. Conditions: auxiliary factor: 500 nM mouse GTSF1. The gist of the method:
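Active affinity-purified piRISC carrying one synthetic guide (1 nM) was mixed with a transcribed, DNA-blocked target RNA library […] in HEPES–potassium acetate buffer at 33 °C for 0–8 or 0–960 min, with or without 500 nM GTSF1 partner protein. Uncleaved targets were then sequenced and normalised to depth and to weakly complementary targets. Three trials were pooled, and k3 was capped at 0.0001 min^-1. A burst-and-steady-state fit was applied to obtain the pre-steady-state cleavage rate.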
On to GGAGACCUAUGAUAACAACCUACUUCCUCA, for which the “pre-steady-state target cleavage rate” value came out at 0.00353 ± 0.0025.

Turning to GGAGACCUAUCAUACAACCUACUACCUCA, the “pre-steady-state target cleavage rate” value was determined as 0.0591 ± 0.0093.

For the sequence GGAGACCUUACAAUUCAACCUACUACCUCA, the “pre-steady-state target cleavage rate” value was determined as 0.102 ± 0.013.

GGAGACCUAUCAAUACAACCUAGUACCUCA: the “pre-steady-state target cleavage rate” value worked out at 0.00718 ± 0.0036.

On to GGAGACCUAUCUCAUACAACCUACUACCUCA, for which the “pre-steady-state target cleavage rate” value was 0.0664 ± 0.01.

Consider GGAGACGAUACUAUACAACCUACUAUCCUCA, for which the “pre-steady-state target cleavage rate” value is 0.193 ± 0.024.

With GGAGACGAUACUAAUGAACCUACUACCUCA, the “pre-steady-state target cleavage rate” value came to 0.0821 ± 0.011.

For GGAGACCUAUGAAUACUACCUACUACGUCA, the “pre-steady-state target cleavage rate” value stood at 0.00344 ± 0.0026.

On to GGAGUGGAUACUUAACAACCUACUACCUCA, for which the “pre-steady-state target cleavage rate” value worked out at 0.157 ± 0.0088.

On to GGAGACCUAUGAAAACAACCUACUAGCUCA, for which the “pre-steady-state target cleavage rate” value stood at 0.00432 ± 0.0025.

Consider GGAGACCUUACUUAACAACCUACUACCUCA, for which the “pre-steady-state target cleavage rate” value worked out at 0.101 ± 0.016.

As for GGAGAGGAUACAAUAGAACCUACUACCUCA, the “pre-steady-state target cleavage rate” value stood at 0.148 ± 0.012.

With GGAGACCUAUGUAUACACCCUACUACCUCA, the “pre-steady-state target cleavage rate” value was 0.0161 ± 0.0035.

Take GGAGACCUUACUAUACAUGCUACUACCUCA: the “pre-steady-state target cleavage rate” value came out at 0.111 ± 0.0086.

On to GGAGACCUAUGAUAAAACCUACUACCUCA, for which the “pre-steady-state target cleavage rate” value worked out at 0.00798 ± 0.0023.

As to GGAGACCAUACUAUAGUACCUACUACCUCA, the “pre-steady-state target cleavage rate” value came to 0.149 ± 0.018.

Turning to GGAGUGGUAACUAUACAACCUACUACCUCA, the “pre-steady-state target cleavage rate” value is 0.141 ± 0.016.

Regarding GGAGAGGAUAGUAAACAACCUACUACCUCA, the “pre-steady-state target cleavage rate” value was determined as 0.0497 ± 0.011.

Take “GGAGACCUAUGUAUACAACCUACUACCUCC [g2:g19:cont:t1C]”: the “pre-steady-state target cleavage rate” value stood at 0.0539 ± 0.0077.

As to GGAGACCUAACUAUACAUCGUACUACCUCA, the “pre-steady-state target cleavage rate” value is 0.0246 ± 0.0074.

As for GGAGACCAUACUAAACAAGCUACUACCUCA, the “pre-steady-state target cleavage rate” value amounted to 0.236 ± 0.018.

For the sequence GGAGACCUAUGAUUACAACCUACAUCCUCA, the “pre-steady-state target cleavage rate” value stood at 0.00278 ± 0.0025.

As to GGAGACCUAUGAUUACAACCUACCACCUCA, the “pre-steady-state target cleavage rate” value was found to be 0.00484 ± 0.0035.

As for GGAGACCUAUCUAUACAACCUACAUGCUCA, the “pre-steady-state target cleavage rate” value worked out at 0.068 ± 0.021.

GGAGACCUAUGAUAACAACGUACUACCUCA: the “pre-steady-state target cleavage rate” value is 0.00353 ± 0.0022.

As to GGAGACCUAACUAUACAGCCUACUACCUCA, the “pre-steady-state target cleavage rate” value turned out to be 0.0605 ± 0.018.

As to GGAGACGAUUGUAUACAACCUACUACCUCA, the “pre-steady-state target cleavage rate” value is 0.0734 ± 0.0068.

As to GGAGACCUAACUAUACUACCUUCUACCUCA, the “pre-steady-state target cleavage rate” value was determined as 0.00544 ± 0.0042.

Consider GGAGACCUAUGAUAUGUACCUUCUACGUCA, for which the “pre-steady-state target cleavage rate” value was < 0.0001.

Take GGAGACCUUAGUAUACAACGUACUACCUCA: the “pre-steady-state target cleavage rate” value turned out to be 0.0124 ± 0.0037.

As to GGAGACCUUACUAUACAACCUACAUGCUCA, the “pre-steady-state target cleavage rate” value stood at 0.0591 ± 0.012.

As to GGAGACCUAACUAUACAACUUACUACCUCA, the “pre-steady-state target cleavage rate” value came out at 0.0179 ± 0.0043.

For the sequence GGAGACCUUAGUUUACAACCUACUACCUCA, the “pre-steady-state target cleavage rate” value stood at 0.0381 ± 0.012.

GGAGACCUAUGAAUACAACCUACUAGCUCA: the “pre-steady-state target cleavage rate” value was found to be 0.00444 ± 0.0022.

For the sequence GGAGUGGAUACUUUAGAACCUACUACCUCA, the “pre-steady-state target cleavage rate” value worked out at 0.116 ± 0.0096.

With GGAGAGGUUACUAUACAAGCUACUACCUCA, the “pre-steady-state target cleavage rate” value was determined as 0.0739 ± 0.012.

In the case of “GGAGACCUAUGAUUACAACCUACUACCUCA [g2:g17:cont:t1A]”, the “pre-steady-state target cleavage rate” value came to 0.00593 ± 0.0026.

Turning to GGAGAGGAUACUAUUGUACCUACUACCUCA, the “pre-steady-state target cleavage rate” value amounted to 0.131 ± 0.0096.

As for GGAGACCUAUGAUUACAACCUACUACUCUCA, the “pre-steady-state target cleavage rate” value was 0.00541 ± 0.0034.

In the case of GGAGACCUUACUAUCAACCUACUACCUCA, the “pre-steady-state target cleavage rate” value was determined as 0.0728 ± 0.0079.
